Assay results taken from PubChem BioAssay.
Values joined by “and” are separate entries in the source; they are usually repeats but may differ in a detail not shown here. Identical values can stand only once. Active and inactive are the calls of the source.

Assay: probe aXIP binding to arrayed compounds – biochemical, NeuroSMM set, 635/667 nm fluorescence, primary screen (AID 1119);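 further: probe is the protein aXip251-270 applied at 1 µg/mL to compound-printed slides; binding of probe to printed compounds measured as 667 nm fluorescence plus signal to noise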
Settings: small-molecule microarray, higher = more signal, called active from +8 up or from −8 down

Q: With `C=CCN(CCCCC)C(=O)C(c1cccs1)N(C(=O)/C=C\C(=O)O)c1c(Cl)cccc1CO` (centres undefined) as the compound, how does the composite Z-score read?
A: Its composite Z-score is -0.798 (inactive) and 0.414 (inactive).

Q: For `C=C[C@@H](OC)[C@H](O)c1ccc(O)c(F)c1`, which composite Z-score is on record?
A: Its composite Z-score is 1.31 (inactive) and -0.643 (inactive).

Q: Which composite Z-score does the source give for `C[N+](C)(C)CCCCNC(=O)[C@@H]1C[C@@H]2C(=O)N[C@@H](CCCC[N+](C)(C)C)C(=O)N2[C@@H]1c1cccc(OCCO)c1` here?
A: The composite Z-score was 0.104 (inactive) and 2 (inactive).

Q: For `C=CC[C@@H](O)c1ccc(OCCO)cc1`, which composite Z-score is on record?
A: The composite Z-score was 0.0022 (inactive) and 0.259 (inactive).

Q: For `CCCNC(=O)OC[C@H]1O[C@H](CCON=C(C)CCN2CCc3nc(-c4ccccc4)c(-c4ccccc4)cc3C2)C=C[C@@H]1Oc1ccc(OC)cc1`, which composite Z-score is on record?
A: Its composite Z-score is 0.126 (inactive).

Assay: probe aNOTCH3 binding on compound microarray – biochemical, small-molecule microarray, 635/667 nm fluorescence, primary screen (AID 1120);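 further: probe is a biotin-tagged antibody raised against NOTCH3 rather than NOTCH3 protein; score merges spot fluorescence near 667 nm with spot signal to noise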
Settings: higher = more signal

Q: With `C=C[C@@H](C)[C@H](O)c1ccc(O)c2ccccc12` as the compound, how does the composite z-score read?
A: Its composite z-score is -0.209 and -0.454.

Q: Which composite z-score does the source give for `CCOC(=O)C[C@H]1[C@H](OC(=O)c2ccccc2-c2ccccc2)[C@@H](NC(=O)Cc2ccc(OC)cc2)c2cc(OCCCO)ccc2N1C(=O)c1ccc2ccccc2n1` here?
A: Its composite z-score is -0.0347 and -0.0608.

Q: With `COCn1c2ccccc2c2nnc(C(C)=O)nc21` as the compound, how does the composite z-score read?
A: Its composite z-score is -0.0647 and 0.106.

Q: Which composite z-score does the source give for `C[C@@H](ON=C1[C@H]2CCn3c(=O)n(-c4ccccc4)c(=O)n3[C@H]2[C@H](O)[C@@H]2O[C@H]12)c1cn([C@H](CO)Cc2ccccc2)nn1` here?
A: The composite z-score was -0.216.

Q: With `COC(=O)C1=C(C)N(Cc2ccccc2)[C@]23O[C@](C(=O)OC)(C(=O)N2[C@@H]1c1ccccc1)[C@H]1C(=O)N(C)C(=O)[C@H]13` as the compound, how does the composite z-score read?
A: The composite z-score was -0.212 and 0.0751.

Q: With `C[C@@H]1CC[C@H]2C(=O)N3[C@@H](CC[C@@H](C)[C@@H]3c3ccc(-c4ccco4)cc3)C(=O)N2[C@H]1c1ccc(-c2ccco2)cc1` as the compound, how does the composite z-score read?
A: Its composite z-score is 0.116 and 0.385.

Q: For `CCOC(=O)NN=C1C[C@@H](O)[C@@H](O)[C@@H]2[C@@H]3C(=O)N(Cc4ccc5c(c4)OCO5)C(=O)[C@@H]3CC[C@@H]12`, which composite z-score is on record?
A: The composite z-score was -0.141.

Q: With `C=CCN(C(=O)C(c1cccs1)N(C(=O)/C=C\C(=O)O)c1ccc(CCO)cc1)c1ccc(OC)cc1` (centres undefined) as the compound, how does the composite z-score read?
A: Its composite z-score is -0.299 and -0.451.

Q: With `CC(CO)N1C(=O)[C@@H]2C3C(=O)OCCC=C[C@H]3OC23C=CCN(c2ccc(Cl)cc2)C(=O)[C@@H]13` (some centres undefined) as the compound, how does the composite z-score read?
A: Its composite z-score is -0.33 and 0.0749.

Q: With `C#CCN1C(/C=C/c2ccccc2)C(=O)OC[C@H]1c1ccccc1` (some centres undefined) as the compound, how does the composite z-score read?
A: Its composite z-score is -0.0766 and 0.228.

Q: With `C[C@@H]1CN2[C@@H](CC[C@@H](C)[C@@H]2c2ccc(Br)cc2)C(=O)O1` as the compound, how does the composite z-score read?
A: The composite z-score was 0.0357 and -0.0363.

Q: With `C=CCN(C(=O)C(c1cccs1)N(CCOCCO)C(=O)/C=C\C(=O)O)c1ccc(OC)cc1` (centres undefined) as the compound, how does the composite z-score read?
A: Its composite z-score is -0.212 and -0.312.

Q: For `C=CCN(CCCCC)C(=O)C(c1cccs1)N(C(=O)/C=C\C(=O)O)c1ccc(CCO)cc1` (centres undefined), which composite z-score is on record?
A: The composite z-score was -0.499 and -0.508.

Q: For `C[C@@H](c1ccccc1)N1C(=O)[C@H]2[C@H]3[C@H](O)[C@H](O)CC(=O)[C@@H]3CC[C@H]2C1=O`, which composite z-score is on record?
A: The composite z-score was -0.0345.

Q: For `CO[C@H]1COC(=O)[C@H](C)NC(=O)CC=C[C@@H](C)[C@H](OC)COC(=O)CC=C[C@@H]1C`, which composite z-score is on record?
A: Its composite z-score is -0.0716.

Q: With `CCOC(=O)C[C@H]1[C@H](OC(=O)c2ccccc2-c2ccccc2)[C@@H](NC(=O)c2ccccc2)c2cc(OCCCO)ccc2N1C(=O)c1ccc2ccccc2n1` as the compound, how does the composite z-score read?
A: Its composite z-score is 0.0223 and 0.228.

Q: For `C=CCN(C(=O)C1N(CCOCCO)C(=O)C2C(C(=O)O)C3C=CC21O3)C(C)(C)C` (centres undefined), which composite z-score is on record?
A: The composite z-score was -0.465 and -0.469.

Q: With `CCCNC(=O)OC[C@H]1O[C@H](CCON=C(C)CCC(=O)OC[C@H]2O[C@H](C#Cc3ccccc3)C=C[C@@H]2Oc2ccc(C)cc2)C=C[C@@H]1Oc1ccc(OC)cc1` as the compound, how does the composite z-score read?
A: Its composite z-score is -0.158.

Q: For `CCOC(=O)c1ccc(NC(=O)O[C@H]2[C@H](OC(=O)Nc3ccccc3)[C@H](OC(=O)Nc3ccccc3)[C@@H](OC)O[C@@H]2CO)cc1`, which composite z-score is on record?
A: The composite z-score was 0.583 and 0.228.

Q: For `O=C1NC(=O)C2C1C=CC(C(O)c1ccc([N+](=O)[O-])cc1)N2Nc1ccc(Cl)cc1Cl` (centres undefined), which composite z-score is on record?
A: The composite z-score was 0.0597 and 0.133.

Q: With `CC(C)=NO[C@@H](C)c1cc(-c2c(C)cc(C)cc2C)no1` as the compound, how does the composite z-score read?
A: Its composite z-score is -0.181.

Q: Which composite z-score does the source give for `CC(C)=NOCc1ccc(-c2cn([C@@H]3COC[C@H]3O)nn2)cc1` here?
A: The composite z-score was -0.0179.

Q: With `C=CC[C@@H](O)c1ccc(O)c2ccccc12` as the compound, how does the composite z-score read?
A: Its composite z-score is 0.347 and 0.0296.

Q: Which composite z-score does the source give for `C[C@@H]1CC[C@@H](C(=O)O)N[C@H]1c1ccc(-c2ccco2)cc1` here?
A: Its composite z-score is 0.0458.

Q: For `COC(=O)c1c2oc(c1C(=O)OC)C(=O)N[C@@H](Cc1ccccc1)Cn1cc(nn1)C1(CCCCC1)NC(=O)N[C@H](CO)CC2`, which composite z-score is on record?
A: Its composite z-score is 0.13 and 0.0613.

Q: With `C=C[C@@H](OC)[C@H](O)c1ccc(OC)c(O)c1` as the compound, how does the composite z-score read?
A: Its composite z-score is -0.0044 and -0.521.

Q: Which composite z-score does the source give for `C=CCN(CCCCC)C(=O)C1N(CCCCCCO)C(=O)C2C(C(=O)O)C3C=CC21O3` (centres undefined) here?
A: The composite z-score was -0.374 and -0.327.

Q: Which composite z-score does the source give for `C=CCN(C(=O)C(c1cccs1)N(C(=O)/C=C\C(=O)O)C(C)(C)CO)C(C)(C)C` (centres undefined) here?
A: The composite z-score was -0.289 and -0.358.

Q: With `Cc1ccc(S(=O)(=O)OC[C@@H]2CN3[C@@H](CC[C@@H](C)[C@@H]3c3ccc(Br)cc3)C(=O)O2)cc1` as the compound, how does the composite z-score read?
A: The composite z-score was 0.062 and 0.0051.

Q: With `CC(C)[Si]1(C(C)C)OCc2cc(CCCc3cc4c(c(CCc5ccccc5)n3)[Si](C(C)C)(C(C)C)OC4)nc(CCc3ccccc3)c21` as the compound, how does the composite z-score read?
A: Its composite z-score is -0.124 and -0.0578.

Q: Which composite z-score does the source give for `C=CCN(Cc1ccccc1)C(=O)C1N(c2c(Cl)cccc2CO)C(=O)C2C(C(=O)O)C3C=CC21O3` (centres undefined) here?
A: Its composite z-score is -0.425 and -0.352.

Q: With `COc1ccc(-c2ccc3c(n2)CCCN3CC(O)CN2CCCc3nc(-c4ccc(Br)cc4)ccc32)cc1` (centres undefined) as the compound, how does the composite z-score read?
A: The composite z-score was 0.448 and 0.392.

Q: With `COc1ccc(O[C@H]2C=C[C@@H](c3ccccc3)O[C@@H]2COC(=O)CCC(C)=NO[C@H](C)c2cn([C@H](CO)Cc3ccccc3)nn2)cc1` as the compound, how does the composite z-score read?
A: Its composite z-score is 0.0886 and -0.295.

Q: For `C=CCN1C(=O)[C@]2(O[C@H](CCn3cc(CCO)nn3)[C@@H]([Si](C)(C)c3ccc(OC)cc3)[C@@H]2C)c2cc(N3C(=O)c4cccc5cccc3c45)ccc21`, which composite z-score is on record?
A: The composite z-score was 0.0522 and 0.0259.

Q: With `C=CCN(CCCCC)C(=O)C(c1cccs1)N(C(=O)/C=C\C(=O)O)c1c(Cl)cccc1CO` (centres undefined) as the compound, how does the composite z-score read?
A: The composite z-score was -0.533 and -0.396.

Q: For `C=C[C@@H](OC)[C@H](O)c1ccc(O)c(F)c1`, which composite z-score is on record?
A: The composite z-score was -0.502 and -0.544.

Q: For `C[N+](C)(C)CCCCNC(=O)[C@@H]1C[C@@H]2C(=O)N[C@@H](CCCC[N+](C)(C)C)C(=O)N2[C@@H]1c1cccc(OCCO)c1`, which composite z-score is on record?
A: The composite z-score was 0.197 and 0.129.

Q: For `C=CC[C@@H](O)c1ccc(OCCO)cc1`, which composite z-score is on record?
A: The composite z-score was -0.506 and -0.643.

Q: Which composite z-score does the source give for `CCCNC(=O)OC[C@H]1O[C@H](CCON=C(C)CCN2CCc3nc(-c4ccccc4)c(-c4ccccc4)cc3C2)C=C[C@@H]1Oc1ccc(OC)cc1` here?
A: The composite z-score was 0.0179.
